Data taken from ChEMBL document CHEMBL2218924, “A broad activity screen in support of a chemogenomic map for kinase signalling research and drug discovery” (Biochem J, 2013).

Biological target: MAP kinase-activated protein kinase 3 (Homo sapiens) (UniProt Q16644)
Details: at 1 µM

MAP kinase-activated protein kinase 3 (Homo sapiens), sequence (Q16644 whole entry, looked up): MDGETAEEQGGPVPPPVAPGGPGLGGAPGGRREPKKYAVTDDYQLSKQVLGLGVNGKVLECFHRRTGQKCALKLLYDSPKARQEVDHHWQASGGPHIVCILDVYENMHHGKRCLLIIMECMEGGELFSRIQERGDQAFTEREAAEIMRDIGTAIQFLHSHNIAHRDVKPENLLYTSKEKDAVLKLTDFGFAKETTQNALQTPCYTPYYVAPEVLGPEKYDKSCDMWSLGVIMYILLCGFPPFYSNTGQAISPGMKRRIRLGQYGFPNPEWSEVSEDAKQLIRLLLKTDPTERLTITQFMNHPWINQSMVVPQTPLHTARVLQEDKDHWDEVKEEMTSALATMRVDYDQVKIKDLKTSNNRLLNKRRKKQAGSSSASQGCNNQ

Row | Structure (SMILES) | residual activity [%]
1 | Cc1cc(C)c(/C=C2\C(=O)Nc3ccccc32)[nH]1 | 140
2 | O=C(O)/C=C/c1cc(Br)c(Br)c(Br)c1Br | 107
3 | c1ccc(-c2cnc(Nc3ccc(OCCN4CCCC4)cc3)s2)cc1 | 118
4 | Cc1ccc(S(=O)(=O)/C=C/C#N)cc1 | 94
5 | CCOC(=O)c1c(C)[nH]c(/C=C2\C(=O)Nc3ccccc32)c1C | 98
6 | CC(C)n1cnc2/c(=N/c3cccc(Cl)c3)nc(NCCO)[nH]c21 | 116
7 | O=C1NC(=O)c2c1c1c3ccccc3[nH]c1c1[nH]c3cc(Br)ccc3c21 | 87
8 | Nc1cccc(-c2cc3c(Oc4cccc(O)c4)ncnc3[nH]2)c1 | 126
9 | O=Nc1c(-c2c(O)[nH]c3ccccc23)[nH]c2ccccc12 | 117
10 | O=C1NC(=O)c2c1c1c3ccccc3[nH]c1n1cncc21 | 86
11 | O=C1c2ccccc2-[n+]2ccc3c([nH]c4ccccc43)c21 | 115
12 | N#C/C(=C(\N)Sc1ccc(N)cc1)c1ccccc1C(F)(F)F | 98
13 | c1ccc2c(-c3ccncc3)c[nH]c2c1 | 103
14 | COc1cc2nccc(Oc3ccc(NC(=S)NC(=O)c4ccccc4C)cc3)c2cc1OC | 101
15 | Nc1nccc(-c2c(-c3ccc(F)cc3)ncn2C2CCNCC2)n1 | 123
16 | O=C(Nc1cccc(Nc2nccc(Nc3cccc(C(F)(F)F)c3)n2)c1)C1CC1 | 122
17 | COc1cc2ncnc(Nc3ccc(O)c(Br)c3)c2cc1OC | 124
18 | Cn1cnc2cc3c(Nc4cccc(Br)c4)ncnc3cc21 | 107

Row | Structure (SMILES) | residual activity [%]
19 | O=c1c2ccccc2[nH]c(=S)n1CCN1CCC(=C(c2ccc(F)cc2)c2ccc(F)cc2)CC1 | 89
20 | COc1cc2ncnc(N3CCN(C(=O)Nc4ccc(Oc5ccccc5)cc4)CC3)c2cc1OC | 100
21 | CCCCc1c(-c2ccc(OC)cc2)[nH]c2nccnc12 | 130
22 | CCC(=O)Nc1ccc2ncnc(Nc3cccc(Br)c3)c2c1 | 89
23 | O=C(Nc1cccc(Nc2cc(Nc3cccc(C(F)(F)F)c3)ncn2)c1)C1CC1 | 90
24 | O=C(CCCc1ccc(-c2ccccc2F)cc1)Nc1ccc(O)cc1 | 100
25 | CN(C)S(=O)(=O)c1ccc2c(c1)/C(=C/c1cc3c([nH]1)CCCC3)C(=O)N2 | 94
26 | CC(C)c1nn(-c2c(Cl)cccc2Cl)c2nc(Cc3ccc(OCCO)cc3)[nH]c(=O)c12 | 101
27 | CN[C@@H]1C[C@H]2O[C@@](C)([C@@H]1OC)n1c3ccccc3c3c4c(c5c6ccccc6n2c5c31)C(=O)NC4 | 101
28 | Nc1ncnc2c1cnn2-c1ccccc1 | 95
29 | COc1cc2c(cc1OC)-c1n[nH]c(Nc3cccc(F)c3)c1C2 | 99
30 | O=C1Nc2ccc(Br)cc2/C1=C\c1cc2c([nH]1)CCCC2 | 126
31 | O=c1c(-c2ccc(F)cc2)c(-c2ccncc2)[nH]n1-c1ccc(Cl)cc1 | 122
32 | Cn1cc(/C=C2\C(=O)Nc3ccc(S(N)(=O)=O)cc32)c2ccccc21 | 117
33 | Nc1ncnc2c1c(-c1ccc(Oc3ccccc3)cc1)cn2C1CCCC1 | 114
34 | CC[n+]1c(/C=C/N(C)c2ccccc2)n(-c2ccccc2)c2ccc(-c3nc4ccccc4s3)cc21 | 100
35 | COc1cccc(-c2cc(=O)c3ccccc3o2)c1N | 122
36 | O=C1NC(=O)/C(=C\c2ccc3nccnc3c2)S1 | 97
